Laboratory results from PubChem BioAssay (Tox21).
Results filed as inconclusive are left out. Where a call stands in place of a potency, no number is given. Activity calls are given as the source filed them. Calls follow the shape of the dose curve; as a rule, active = well fitted cell-killing curve with a large enough effect in the repeat runs; inconclusive = weak or mixed curves, or effect the other way; inactive = flat fitted curve, though single readings scatter.

assay: qHTS assay to identify small molecule antagonists of the estrogen receptor alpha (ER-alpha) signaling pathway using the BG1 cell line in the presence of 0.1 nM 17-beta-estradiol - cell viability counter screen (AID 1259241); settings: VM7Luc4E2 (BG1) viability, CellTiter-Fluor protease, 22 h, 0.1 nM estradiol agonist added; series mostly up to 92.4 µM; also: nearly all actives have a fitted effect of over 40% in size
Excerpt: National Center for Advancing Translational Sciences [NCATS]
NIH Chemical Genomics Center [NCGC]
U.S. Environmental Protection Agency [EPA]
National Institutes of Environmental Health Sciences [NIEHS]
National Toxicology Program [NTP]
U.S. Food and Drug Administration [FDA]
Estrogen receptor (ER), a member of the nuclear hormone receptor plays an important role in development, metabolic homeostasis and reproduction. Two subtypes of ER, ER-alpha and ER-beta, have similar expression patterns with some uniqueness in both types. Endocrine disrupting chemicals (EDCs) and their interactions with steroid hormone receptors like ER causes disruption of normal endocrine function. Therefore, it is important to understand the effect of environmental chemicals in ER signaling pathway. For identifying ER antagonists, VM7Luc4E2 cell line was used to screen against Tox21 compound libraries.
VM7Luc4E2 cell line (provided by Denison MS, University of California) endogenously express full-length ER-alpha and is stably transfected with a plasmid containing four estrogen responsive elements (ERE) upstream of a luciferase reporter gene. The current screening for identification of ER-alpha inhibitors against Tox21 compound libraries used lower concentration (0.1 nM) of 17beta-Estradiol as a stimulator. The cytotoxicity of the Tox21 compound libraries against VM7Luc4E2 cell line was tested by measuring live-cell protease activity using CellTiter-Fluor assay in the same wells.
Tox21 Assay Protocol Summary:
VM7Luc4E2 cells were cultured in phenol red free assay medium containing 10% charcoal stripped FBS for 5 days prior to the assay. The cells were dispensed at 4,000 cells/well in 4 uL of assay medium into white wall/solid-bottom 1536-well plates (Corning Life Sciences, Corning, NY) using a Multidrop Combi (ThermoFisher Scientific, Waltham, MA) dispenser. After the assay plates were incubated at 37C and 5% CO2 for 24 hr, 23 nL of compounds dissolved in DMSO, positive controls or DMSO only was transferred to the assay plates by a Pintool station (Kalypsys, San Diego, CA). The transfer of compounds was followed by the addition of 1 uL of 0.1 nM (final concentration) agonist (17beta-Estradiol)/assay medium using a Flying Reagent Dispenser (FRD, Aurora Discovery, San Diego, CA). The plates were incubated at 37C and 5% CO2 for 22 hr. For cytotoxicity assay, 1 uL of CellTiter-Fluor reagent (Promega Corporation, Madison, WI) was added to each well using the FRD and after 30 min incubation at 37C and 5% CO2, The fluorescence intensity was measured using ViewLux plate reader (PerkinElmer, Shelton, CT).
Potency is read from the fitted curve at half-maximal effect.

SMILES | Potency
COc1ccc(C)cc1 | inactive
CCCCCCCCCCCCCOS(=O)(=O)O | inactive
CC(C)OC(=O)c1ccccc1C(=O)OC(C)C | inactive
CCC(=O)OCc1ccc(OC)cc1 | inactive
CCN(Cc1cccc(S(=O)(=O)O)c1)c1ccc(C(=C2C=CC(=[N+](CC)Cc3cccc(S(=O)(=O)O)c3)C=C2)c2ccccc2S(=O)(=O)[O-])cc1 | 19.4 µM (active)
CCSC(=O)N(CC)CC | inactive
COC1CCC=CO1 (stereo not given) | inactive
C=Cc1ccc(OC(C)=O)cc1 | inactive
SCCc1cnccn1 | inactive
CC(C)(C)NCC(O)COc1cccc2c1C[C@H](O)[C@H](O)C2 (stereo not given in full) | inactive
Cc1c(C2(c3cc(Br)c(O)c(Br)c3C)OS(=O)(=O)c3ccccc32)cc(Br)c(O)c1Br | 13.3 µM (active)
C=CC(=O)O | inactive
Cc1c[nH]c2ccccc12 | inactive
O=NN(CCCl)C(=O)NCCCl | inactive
O=S(=O)(O)CO | inactive
O=C(O)c1cccc(Oc2ccccc2)c1 | inactive
COC(CC(C)CCCC(C)(C)O)OC (stereo not given) | inactive
C=CCOC(=O)COCCC(C)C | inactive
O=C(/C=C/c1ccc([N+](=O)[O-])cc1)c1ccccc1 | inactive
CCCCCCCC/C=C/C(=O)O | inactive

SMILES | Potency
O[C@@H](CNC[C@H](O)[C@H]1CCc2cc(F)ccc2O1)[C@@H]1CCc2cc(F)ccc2O1 | inactive
C=C(C)c1ccccc1 | inactive
CC12CC3CC(C)(C1)CC(N)(C3)C2 | inactive
O=C(O)CCS | inactive
Cc1ccc2c(c1)CCCN2 | inactive
COc1ccc2nc(S(=O)Cc3ncc(C)c(OC)c3C)[nH]c2c1 (stereo not given) | inactive
COc1cc(S(=O)(=O)Nc2ccccc2)c(OC)cc1N | inactive
O=C(Oc1ccccc1)c1ccc2ccccc2c1O | inactive
CCOC(=O)Oc1ccc(CCNC(=O)[C@H](CCSC)NC(C)=O)cc1OC(=O)OCC | inactive
CCCCOC(=O)CCCCC(=O)OCCCC | inactive
COc1cc(OC)c2ccc(=O)oc2c1 | inactive
CCC(CO)(CO)[N+](=O)[O-] | inactive
Nc1nc(-c2ccc([N+](=O)[O-])cc2)cs1 | inactive
O=C(Nc1ccc(C(=O)O)c(O)c1)c1ccccc1 | inactive
C1CCCCC1 | inactive
C1=CCC2CC=CC2C1 (stereo not given) | inactive
CC(=O)OCC(=O)[C@@]1(OC(C)=O)[C@@H](C)C[C@H]2[C@@H]3C[C@H](F)C4=CC(=O)C=C[C@]4(C)[C@@]3(F)[C@@H](O)C[C@@]21C | inactive
CCCCCCC(CO)CCCC (stereo not given) | inactive
OCC(CO)n1cnc(-c2ccc(F)cc2)c1-c1ccnc(Oc2ccccc2)n1 | inactive
Cc1cccc2sc(N)nc12 | inactive
